Experimental findings from PubChem BioAssay AID588342 (National Center for Advancing Translational Sciences (NCATS), 2011) are described below.

Several values for one entry are separate records, joined by “and”; a condition that tells them apart may be missing. Equal values may be shown once. Out of some 360,000 compounds screened, about 25,000 (6.9%) were called active. Inconclusive results (about 9%) are left out. Shown is part of a subset that was picked to be rich in actives. Unmarked numbers belong to inactive results. The call rests on the fitted dose curve; in most records, active means well fitted inhibition curve with a large enough effect; inconclusive means small, poorly fitted or top-dose-only effect; inactive means flat fitted curve, though single readings scatter.
Potency means the concentration at half of the fitted maximal effect.

Luciferin 4-monooxygenase (Photinus pyralis), sequence (P08659 whole entry, looked up): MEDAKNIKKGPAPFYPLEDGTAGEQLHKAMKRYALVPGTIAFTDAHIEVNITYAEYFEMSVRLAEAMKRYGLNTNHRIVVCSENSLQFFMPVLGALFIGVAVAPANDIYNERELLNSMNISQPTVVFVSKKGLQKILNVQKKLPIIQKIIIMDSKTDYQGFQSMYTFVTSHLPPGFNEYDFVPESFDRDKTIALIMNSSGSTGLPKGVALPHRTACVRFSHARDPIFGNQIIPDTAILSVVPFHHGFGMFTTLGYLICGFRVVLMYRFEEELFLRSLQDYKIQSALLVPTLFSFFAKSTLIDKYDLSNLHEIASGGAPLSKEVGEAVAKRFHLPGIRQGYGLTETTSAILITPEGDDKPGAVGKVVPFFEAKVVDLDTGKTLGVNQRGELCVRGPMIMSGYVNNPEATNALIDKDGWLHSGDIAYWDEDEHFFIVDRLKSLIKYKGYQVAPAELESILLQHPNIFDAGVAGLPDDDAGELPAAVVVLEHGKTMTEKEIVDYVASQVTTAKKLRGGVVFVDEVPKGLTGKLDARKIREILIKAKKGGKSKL

The assay addresses Luciferin 4-monooxygenase (Photinus pyralis) (UniProt P08659). In words: qHTS profiling assay for firefly luciferase inhibitor/activator using purifed enzyme and Km concentrations of substrates (counterscreen for miR-21 project). Further: nearly all actives have a fitted effect of over 55% in size.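 On activity change, negative = inhibition: plate controls were vehicle for no effect and reference inhibitor for full effect.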 As to conditions: purified FLuc, luminescence inhibition; series mostly up to 57.5 µM; activity change, negative = inhibition: at the top concentration. An outline of the steps:
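Biochemical qHTS of compounds, final roughly 60 µM downward over six points, against 10 nM purified firefly luciferase using Km concentrations of substrates (10 uM D-luciferin, 10 uM ATP) in Tris acetate pH 7.5 buffer; luminescence output.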
On to `Cc1cccc(C(=O)NCC(=O)OCC(=O)N(C)CC(=O)Nc2ccccc2Cl)c1`, for which the “activity change, negative = inhibition” value was 5.48%.
Regarding `Cc1ccc(-n2c(CNc3ccc(F)cc3)nnc2SCC(=O)N2CCOCC2)cc1`, the “activity change, negative = inhibition” value is 5.25%.
On to `COc1cc(OC)cc(C(=O)Nc2cc3nn(-c4ccccc4)nc3cc2Cl)c1`, for which the Potency is 5.36 µM (active).
With `CCNS(=O)(=O)c1ccc(NC(=O)CSc2nc(-c3ccco3)cc(C(F)(F)F)n2)cc1`, the “activity change, negative = inhibition” value was 2.67%.
The same measure, in the same setting: the same measure for `Cc1cc(N(C)C)cc(C)[n+]1[O-]`: 1.72%; for `O=C(c1ccc(Cl)nc1)N1CCN(S(=O)(=O)c2ccc3c(c2)OCCO3)CC1`: -2.36%.
Take `CCOC(=O)c1ccc(CSc2nnc3cc(C)c4ccccc4n23)cc1`: the “activity change, negative = inhibition” value was -16.9%.
On the same count and under the same terms, the same measure for `CCN(CC(=O)Nc1ccccc1C(F)(F)F)C(=O)C1CCN(C(=O)Nc2ccccc2)CC1`: 2.43%.
Still for that read-out and setting: with `COc1cc2ccccc2cc1C(=O)N1CCOCC1` the figure was 4.45%.
For `O=C(Nc1ccccc1N1CCCC1)c1ccc2ccccc2c1`, the Potency is 15.1 µM (active).
As for `O=C(CSc1ncc(CO)n1Cc1ccc(Cl)cc1)NCc1ccc(F)cc1`, the “activity change, negative = inhibition” value was -7.26%.
Take `COc1cccc2sc(Nc3nc(C)c(C(C)=O)s3)nc12`: the Potency is 6.75 µM (active).
On to `CC(=O)c1ccc(NC(=O)CSC(=S)N2CCCC2)cc1`, for which the “activity change, negative = inhibition” value is -11.5%.
Still for that read-out and setting: with `COc1cc2sc(C)nc2cc1C` the figure was -2.95%; with `COc1cccc(N2CCN(S(=O)(=O)c3cc(Br)cc4c3N(C(=O)C3CC3)CC4)CC2)c1`, 0.1%.
On the same count and under the same terms, with `CC(NC(=O)c1cc2c(=O)n3ccccc3nc2n(C(C)C)c1=N)c1ccccc1` (configuration not stated) the figure was -4.62%; with `O=C(/C=C/c1ccc(Cl)cc1)Nc1ccc(Br)cn1`, -2.22%.
In the case of `Cc1cccc(CSc2ccc(-c3cccs3)nn2)c1`, the Potency is 12 µM (active) and 8.49 µM (active).
Take `Cc1ccc2[nH]cc(CCCN3C(=O)c4ccccc4C3=O)c2c1`: the “activity change, negative = inhibition” value was -19.3%.
Still for that read-out and setting: the same measure for `CCC(=O)N1c2ccccc2CC1C(=O)N1CCN(c2ccccc2)CC1` (configuration not stated): 2.76%; for `O=C(CC(NCc1cccnc1)C(=O)O)Nc1ccc(O)cc1` (configuration not stated): -1.49%; for `O=C(N/N=C/c1ccc([N+](=O)[O-])cc1)C(=O)N1CCCC1`: 1.64%.
As to `CCOc1ccc(NC(=O)c2cccc3c2C(=O)N(CC2CCCO2)C3)cc1` (configuration not stated), the Potency is 8.49 µM (active).
For the molecule `O=C(CCN1CCCO1)N1CCCC(N2CCN(c3cccc(C(F)(F)F)c3)CC2)C1` (configuration not stated), the “activity change, negative = inhibition” value is 2.52%.
On the same count and under the same terms, the same measure for `CNC(=S)NNC(=O)c1sccc1OCc1ccccc1`: 0.426%; for `CC1CC(C)CN(C/C=C/c2ccccc2[N+](=O)[O-])C1` (configuration not stated): 5.73%.
Turning to `Cc1c(Cl)cccc1NC(=O)CCC(=O)N/N=C/c1ccco1`, the “activity change, negative = inhibition” value was -0.65%.
Same read-out and setting: with `Cc1ccc(CN2CCC(CNC(=O)c3cnn(-c4ccccc4Cl)c3C3CCN(C(=O)OC(C)(C)C)CC3)CC2)cc1` the figure was -4.29%; with `COCCN(C(=O)CC1CCCCC1)c1c(N)n(CC(C)C)c(=O)[nH]c1=O`, 0.775%.
Regarding `Cc1ccc2[nH]c(=O)c(CC(=O)O)c(-c3ccccc3)c2c1`, the “activity change, negative = inhibition” value is -8.3%.
Consider `CCOc1ccc2nc(N3CCCC(C(=O)Nc4cc(C)ccc4C)C3)sc2c1` (configuration not stated), for which the Potency was 2.39 µM (active).
For `COc1ccc(OC)c(S(=O)(=O)Nc2ccccc2F)c1`, the “activity change, negative = inhibition” value was 0.251%.
Same read-out and setting: the same measure for `CCn1cc(C(=O)NCCc2ccccc2)c(=O)c2cc(S(=O)(=O)N3CCCCCC3)ccc21`: -6.86%.
Take `O=C(Nc1ccccc1C(F)(F)F)c1cc(-c2ccc(O)cc2)on1`: the Potency was 26.9 µM (active).
Same read-out and setting: the same measure for `CC(=O)c1nn(-c2ccc(OC(F)(F)F)cc2)nc1Nc1ccccc1`: 0.379 µM (active).
Take `N=C1C(=O)OCC1c1ccccc1NC(=O)CN1CCCCC1` (configuration not stated): the “activity change, negative = inhibition” value was -0.64%.
Consider `COc1ccc(CNC(=O)CC2Oc3ccc(C)cc3NC2=O)cc1` (configuration not stated), for which the “activity change, negative = inhibition” value was -0.891%.
For the molecule `Cc1nc2sc(C(=O)c3ccccc3)c(N)c2c2c1CCCC2`, the Potency is 10.7 µM (active).
`O=C(N/N=C/c1ccco1)c1csc2c1CCCC2`: the Potency was 15.1 µM (active).
With `CC1CC(C)CN(CCC(=O)Nc2ccc3c(c2)CCC3)C1` (configuration not stated), the “activity change, negative = inhibition” value was 2.31%.
As for `CCc1ccc(NC(=O)c2cnc3c(-c4ccccc4)c(C)nn3c2C)cc1`, the “activity change, negative = inhibition” value was -4.43%.
Still for that read-out and setting: with `Cc1ccc(C)c(NC2=NCC(=O)N2c2ccc3c(c2)OCCO3)c1` the figure was -7.62%; with `O=C(Nc1ccc(-c2nc3cc(NC(=O)c4ccccc4Cl)ccc3o2)cc1)c1ccccc1Cl`, -2%; with `COc1ccc(NC(=O)CCNC(=O)Cn2cnc3sc4c(c3c2=O)CCCC4)cc1OC`, 3.17%.
Same read-out and setting: the same measure for `CCCCC(CC)C(=O)Nc1ccc(Cl)cn1` (configuration not stated): -1.5%.
In the case of `CCNc1nc(-c2cc3ccccc3o2)cs1`, the Potency is 0.601 µM (active).
In the case of `CC(=O)O[C@H]1c2ccccc2-c2ccccc2[C@@H]1OC(C)=O`, the “activity change, negative = inhibition” value is 0.976%.
With `CCOC(=O)C1(Cc2ccccc2C)CCCN(C(=O)c2ccc(COC)o2)C1` (configuration not stated), the Potency is 21.3 µM (active).
`Cc1cc(/C=N/NC(=O)c2cccnc2)c(C)n1CC(C)C`: the Potency was 7.57 µM (active).
Take `CCCCn1c(N)c(N(CC)C(=O)c2ccc(N(C)S(=O)(=O)c3ccc(C)cc3)cc2)c(=O)[nH]c1=O`: the “activity change, negative = inhibition” value was 3.09%.
The same measure, in the same setting: the same measure for `Cn1c(CNC(=O)C(C)(C)C)nc2ccccc21`: -0.0419%; for `Cc1onc(-c2ccccc2Cl)c1C(=O)NCCn1ccc2ccccc21`: 11.8%.
On the same count and under the same terms, with `CCC(=O)N1CCc2cc(Br)cc(S(=O)(=O)CCC(=O)NCc3ccccc3OC)c21` the figure was -9.49%; with `COc1cccc(N(CC(=O)Nc2cccc(F)c2)S(C)(=O)=O)c1`, 3.97%.
As to `Cc1ccccc1OC/C(O)=C(\C#N)c1nc2ccccc2[nH]1`, the “activity change, negative = inhibition” value is 0.866%.
The same measure, in the same setting: with `CCC(=O)Nc1c(C)n[nH]c1C` the figure was -4.16%.
Regarding `Cc1c(C(N)=O)sc2ncn(CCOc3ccccc3)c(=O)c12`, the “activity change, negative = inhibition” value is -2.28%.
As for `Cc1ccc(-n2c(SCC(=O)N3CCC(C(=O)O)CC3)nc3ccccc3c2=O)cc1C`, the Potency is 13.5 µM (active).
As for `CN1CCN(CC(=O)Nc2sc3c(c2C#N)CCC(C(C)(C)C)C3)CC1` (configuration not stated), the “activity change, negative = inhibition” value is 2.26%.
The same measure, in the same setting: the same measure for `Cc1ccc(CNC(=O)c2cccc3c2C(=O)c2ccc(N4CCC(C)CC4)cc2S3(=O)=O)cc1`: -46.4%; for `CCC(=O)N1CCc2cc(Br)cc(S(=O)(=O)Nc3ccc(C)cc3C)c21`: -2.76%; for `CCOC(=O)c1cnc(SCC(=O)Nc2ccccc2C(=O)OC)nc1N`: -17.3%.
The same measure, in the same setting: with `COc1ccccc1C(=O)NNC(=O)CCN1C(=O)/C(=C\c2ccccc2)SC1=S` the figure was 2.85%; with `COc1ccccc1CNC(=O)CS(=O)(=O)c1cccc2nsnc12`, 3.65%.
Still for that read-out and setting: the same measure for `COc1ccc(CCNc2nc(-c3ccc(Cl)cc3)cc(C(F)(F)F)n2)cc1OC`: 0.231%.
Turning to `COCCN(C(=O)CSCc1ccc(C)cc1)c1c(N)n(CC(C)C)c(=O)[nH]c1=O`, the “activity change, negative = inhibition” value was -1.29%.
The same measure, in the same setting: the same measure for `COc1ccc(NC(=O)CCC(=O)Nc2cc(OC)c(NC(=O)c3ccco3)cc2OC)c(OC)c1`: -0.211%; for `Cc1ccc(-c2cc(C(F)(F)F)c(C#N)c(SCC(=O)Nc3ccccc3)n2)cc1`: -0.837%.
Consider `COC(=O)c1ccc(-c2nc3cc(NC(C)=O)ccc3o2)cc1`, for which the “activity change, negative = inhibition” value is -6.59%.
For the molecule `COC(=O)CSc1nc2ccccc2c(=O)n1Cc1ccccc1`, the “activity change, negative = inhibition” value is 5.35%.
On the same count and under the same terms, the same measure for `CN(Cc1ccccc1)c1nc2c(c(=O)[nH]c(=O)n2C)n1CCSc1nc2ccccc2[nH]1`: -0.398%; for `O=C(c1ccc2c(c1)N(Cc1ccccc1F)C(=O)c1ccccc1S2(=O)=O)N1CCOCC1`: -3.29%; for `Cc1ccc(Cn2c(C)c3cnn(CC(=O)NCc4ccccc4)c(=O)c3c2C)cc1`: -15.1%.
Same read-out and setting: the same measure for `Cc1ccc(CN2CCC(CNC(=O)c3cnn(-c4ccc(C)cc4)c3C3CCN(C(=O)OC(C)(C)C)CC3)CC2)cc1`: -2.42%.
Same read-out and setting: the same measure for `Cc1ccc2[nH]c(=O)c(CN(CC3COCCO3)C(=O)Nc3ccccc3C)cc2c1` (configuration not stated): -2.57%; for `COc1ccc(NC(=S)N2CCCC(CO)C2)c(OC)c1` (configuration not stated): -3.78%.
On to `O=c1c2ccccc2nc(N/N=C/c2ccccc2)n1O`, for which the Potency was 1.51 µM (active).
Regarding `CC(Oc1ccccc1F)C(=O)NN` (configuration not stated), the “activity change, negative = inhibition” value was 1.14%.
The same measure, in the same setting: with `CC(C)CN(Cc1c(O)ccc2c(=O)c(-c3ccccc3)coc12)CC(C)C` the figure was 4.11%; with `CCOc1ccccc1CNCc1c(C(=O)O)c(C)n(Cc2ccc(C)cc2)c1C`, -2.11%.
Still for that read-out and setting: the same measure for `COc1cc(C)c(Cl)cc1S(=O)(=O)n1ccnc1`: -8.56%.
Turning to `CC1CCN(C(=O)COC(=O)CCC(=O)c2cccs2)CC1`, the Potency result was “inactive”.
As for `NC(=O)COc1ccc(C23CC4CC(CC(C4)C2)C3)cc1`, the Potency was 12 µM (active).
With `c1ccc2c(NC3C4CC5CC(C4)CC3C5)nc(N3CCOCC3)nc2c1` (configuration not stated), the “activity change, negative = inhibition” value was 0.91%.
Still for that read-out and setting: with `COc1ccc(-n2nc(C(=O)Nc3cc(OC)c(OC)c(OC)c3)c3ccccc3c2=O)c(OC)c1` the figure was -2.72%; with `CCOc1ccccc1CNC(=O)c1ccc2c(c1)nc1n2CCC(C)C1` (configuration not stated), -7.25%; with `COc1ccc(NC(=O)CSc2ncnc3[nH]ncc23)cc1`, -2.98%.
`O=[N+]([O-])c1cc(Br)c(O)c(/C=N/Nc2nc3ccccc3s2)c1`: the Potency was 19 µM (active).
Same read-out and setting: with `Oc1cccc2ccc(/C=C/c3ccc(Br)s3)nc12` the figure was 6.75 µM (active).
For `CC(C)Cc1nnc(NC(=O)CCc2ccccc2)s1`, the “activity change, negative = inhibition” value was -15.7%.
As for `Cc1c(NC(=O)c2cc(=O)c3ccccc3o2)c(=O)n(-c2ccccc2)n1C`, the “activity change, negative = inhibition” value was -1.55%.
On the same count and under the same terms, with `CC1CCCCC12NC(=O)N(CC(=O)OCC(=O)NCc1ccc(F)cc1)C2=O` (configuration not stated) the figure was -0.371%.
Turning to `CCC(=O)N1CCCc2ccccc21`, the “activity change, negative = inhibition” value was -1.02%.
With `CC(=O)Nc1ccc(NC(=O)c2ccc3c(c2)C(=O)N(c2ccccc2C)C3=O)cc1`, the “activity change, negative = inhibition” value is -1.2%.
The same measure, in the same setting: the same measure for `COC(=O)Cc1ccc(OC(=O)C2CCN(S(=O)(=O)c3ccc(OC)c(OC)c3)CC2)cc1`: 1.97%.
Still for that read-out and setting: the same measure for `COc1cc(Nc2nc(-c3ccc(OC)c(OC)c3)nc3ccccc23)cc(OC)c1`: -16.2%; for `CCOC(=O)N1CCc2c(sc3c2c(=O)n(-c2ccc(CC)cc2)c(=O)n3C)C1`: 0.141%.
